Screens as filed in PubChem.
DAX1 inh-1 – DAX1 (NR0B1) inhibition, primary screen; AID 652010; inhibition, % at 6.8 µM; HEK293T StAR-luciferase reporter, SF-1/DAX-1 repression relief; actives 1.1% (n = 370,000);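 active means inhibition above the mean over all tested compounds plus 3 SD, cut at about 3.6% in these data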;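 further: 0% = DAX-1 cells with DMSO and 100% = cells lacking DAX-1 with DMSO; higher inhibition means more luminescence from relief of DAX-1 repression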
hcDAF12 agonist – activates DAF-12 receptor from parasite H. contortus | HEK293 hcDAF-12 lit1-tk-luc reporter, luminescence; 0% DMSO, 100% Δ7-dafachronic acid | activation, % at 6.8 µM | actives 1.4% (n = 370,000) | AID 652067;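 active means activation above the mean of all tested compounds plus 3 SD, cut at about 5.5% in these data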;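 further: 100% = response to 3 µM Δ7-dafachronic acid high control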
DAX1 inh-2 – inhibitors of human orphan nuclear receptor DAX1 (NR0B1); P51843; HEK293 Gal4-DAX1 luciferase reporter, luminescence; inhibition, % at 6.75 µM; actives 0.99% (n = 340,000);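 active means inhibition above the mean over all tested compounds plus 3 SD, cut at about 4.2% in these data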;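 further: 0% = DAX1-transfected cells with DMSO and 100% = empty-vector control cells with DMSO; inhibition shows as a rise in luminescence from relieved DAX1 repression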
Target sequence (P51843 207-470 limits assumed): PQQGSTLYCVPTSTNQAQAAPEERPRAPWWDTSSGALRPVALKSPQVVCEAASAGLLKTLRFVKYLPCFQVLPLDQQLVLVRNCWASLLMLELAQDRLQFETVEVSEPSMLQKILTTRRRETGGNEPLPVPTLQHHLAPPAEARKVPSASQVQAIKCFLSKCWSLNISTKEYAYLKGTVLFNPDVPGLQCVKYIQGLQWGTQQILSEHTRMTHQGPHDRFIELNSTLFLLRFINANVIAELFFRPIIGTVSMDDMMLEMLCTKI
ssDAF12 agonist – activates DAF-12 receptor from parasite S. stercoralis. HEK293 ssDAF-12/GRIP1 lit1-tk-luc reporter, luminescence; % of 3 µM dafachronic acid response. activation, % at 6.8 µM. actives 1% (n = 370,000). AID 652126;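 active means activation above the mean over all tested compounds plus 3 SD, cut at about 0.9% in these data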;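 further: 0% = DMSO-only wells and 100% = 3 µM delta7-dafachronic acid wells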
hgDAF12 agonist – activates the H. glycines DAF-12 receptor ligand-binding domain; HEK293 GAL4-hgDAF12 UAS-luciferase reporter, agonist luminescence; normalized to butyrate control; activation, % at 6.8 µM; actives 1.8% (n = 370,000);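 active means activation above a cutoff set at the mean of all screened compounds plus 3 SD, cut at about 10% in these data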;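 further: 0% = DMSO wells and 100% = sodium butyrate wells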
* marks the source's active call; other numbers are inactive results; . = no result given. A selection: hits, their analogues and other compounds. The true share with any hit is near 4.1%.

SMILES	DAX1 inh-1	hcDAF12 agonist	DAX1 inh-2	ssDAF12 agonist	hgDAF12 agonist
COc1ccc(-c2[nH]ncc2CN(C)CCCN2CCOCC2)cc1F	-0.2	-1.1	5.9*	-0.6	-0.4
O=C(Nc1nc2nccc(-c3ccccc3)n2n1)c1ccc(F)cc1	0.3	1.5	-0.2	-1.5	-2.0
C=CCOn1c(=O)c(-c2ccccc2)[n+]([O-])c2ccccc21	-0.4	3.7	0.3	0.3	-1.7
Cc1[nH]c2ccccc2c1C(=O)c1c(N)[nH]c(C(=O)c2ccc(Br)cc2)c1-c1ccc(Br)cc1	2.2	-1.6	.	-0.9	8.9
CN1CCN(c2ccc(NC(=O)c3ccccc3Br)cc2)CC1	1.1	4.5	2.0	-0.7	5.6
COc1ccc(C2C(C(=O)Nc3cc(OC)c(OC)c(OC)c3)CCC(=O)N2c2ccc(OC)cc2)cc1 (centres undefined)	0.2	-0.4	.	-1.1	-0.1
O=C(CCn1nnc2ccccc21)N1CCN(c2cccc(C(F)(F)F)c2)CC1	-1.1	-3.8	.	-1.3	1.6
COC(=O)[C@@H]1[C@H](O[Si](C)(C)C(C)(C)C)C2OC2C[C@H]1S(=O)(=O)c1ccccc1 (some centres undefined)	.	-2.2	.	-2.0	-0.2
Cc1ccccc1NC(=O)Cc1c[nH]c2ccccc12	0.4	3.6	2.2	1.0*	1.1
CCCc1nc2c3ccccc3ccn2c1CC1CCCCC1	0.9	6.2*	.	0.3	6.2
COc1ccc(C(=O)N2C(=S)NC(=O)/C2=C\c2ccc(C)cc2)cc1	1.6	2.2	0.9	-0.7	12.0*
Cc1ccc(/C=C/C(=O)NC2=NCCS2)cc1	6.4*	8.0*	-2.1	1.4*	17.2*
CNC(=S)NNC(=O)c1oc2nc(-c3ccccc3)cc(C)c2c1N	0.8	6.1*	1.8	-0.1	1.0
CCn1ccc(C(=O)Nc2ccccc2SC)n1	0.9	1.3	0.0	-0.9	11.3*
COc1ccc(N=Nc2ccc(CO)cc2)cc1	1.4	7.3*	2.4	1.3*	10.3
O=C(CSc1ncn(-c2ccccc2)n1)Nc1ccc2c(c1)OCCO2	-0.2	1.0	1.1	-0.2	1.9
COc1ccccc1N1CCN(/N=C\c2ccccc2)CC1	0.8	2.8	5.1*	-1.0	5.0
COC(=O)c1ccc2nc(-c3ccc(C)cc3)c(Cc3cccc(F)c3)n2c1	0.2	1.2	.	-1.1	1.5
Cc1ccc2c(c1)CCCN2CC(=O)N(C)c1c(N)n(Cc2ccccc2)c(=O)[nH]c1=O	-0.8	1.8	0.7	1.3*	0.3
N/C(=N\OC(=O)c1ccccc1)c1ccccn1	3.1	3.8	-2.8	-0.8	6.1
O=C(CN1C(=O)CSCC1=O)Nc1ccc2c(c1)OCO2	0.0	0.8	-0.2	-1.5	0.6
Cc1cnc(-c2nc3ccccc3n2C(C(=O)NC(C)(C)C)c2ccncc2)cn1 (centres undefined)	1.3	-1.1	.	0.1	11.0*
COc1ccccc1OC(=O)c1ccc(S(=O)(=O)N(C)C)cc1	0.0	-0.9	5.2*	-1.4	2.7
O=C(/C=C\c1ccccc1[N+](=O)[O-])Nc1ccccc1	0.8	4.0	2.9	0.0	10.8*
CSc1ccc(C2Nc3cccc4cccc(c34)N2)cc1	-0.1	5.7*	-0.5	0.5	0.3
SMILES	DAX1 inh-1	hcDAF12 agonist	DAX1 inh-2	ssDAF12 agonist	hgDAF12 agonist
Cc1noc(C)c1C(=O)OCC(=O)/C=C1/N(C)c2ccccc2C1(C)C	0.0	-1.3	5.9*	-1.4	3.7
COc1ccc(OC)c(-c2cc(C(=O)NCCCn3ccnc3)no2)c1	-0.7	-1.1	-0.7	-1.6	-1.0
NC(=O)C1CCCN(C(=S)NCc2ccc3c(c2)OCO3)C1 (centres undefined)	0.0	-1.1	0.1	-1.3	1.5
O=C(Nc1nnc(-c2ccccc2F)s1)C1CCCO1 (centres undefined)	2.7	3.6	-0.3	-0.5	6.3
Cc1cccc(NC(=O)COc2ccc3c(c2)CCC3)n1	3.8*	2.4	1.4	-0.6	6.5
O=C(CNC(=S)N(Cc1ccccc1)Cc1cccs1)NCc1ccc(F)cc1	-1.1	6.4*	-0.5	-1.9	-4.3
COc1cc(C(=O)N=c2sc3ccccc3n2C)cc(OC)c1OC	0.2	-1.6	-2.3	-1.5	-1.8
Cc1ccc(OCC(=O)NC2=NCCS2)cc1	0.1	-0.7	4.7*	-0.8	2.0
CCOC(=O)c1nn(-c2ccc(Cl)cc2)cc1O	1.8	1.8	8.9*	-1.0	7.4
c1cncc(-c2nc3ccccc3[nH]2)c1	0.7	3.1	0.7	-0.6	4.5
CN1C(=O)c2ccccc2C(C(=O)O)C1c1cn(C)c2ccccc12 (centres undefined)	0.1	5.9*	0.2	-0.7	0.1
O=C(COc1ccc(Br)cc1Cl)c1ccc[nH]1	0.0	3.2	1.2	-1.5	13.1*
Clc1ccc(C2Nc3cccc4cccc(c34)N2)cc1	-0.6	4.5	0.1	0.2	0.8
CC(=O)Nc1ccc(C(=O)N/N=C/c2ccccc2OCc2ccccc2)cc1	0.3	-0.7	4.3*	-1.2	6.8
Cc1ccc(-c2nn[nH]n2)cc1	-0.1	4.3	-0.9	1.1*	0.9
COc1ccccc1NC(=S)NNC(=O)c1ccccc1Br	1.9	3.8	-0.7	1.3*	10.3
O=C(NNC(=O)c1cccc(-n2cccc2)c1)c1ccccc1	3.0	-0.3	1.1	-1.4	2.9
CC1(C)CC(=O)C(C=Nc2ccccc2C(=O)O)=C(O)C1	0.1	2.6	-0.4	-1.8	3.0
CCOc1ccc2nc(NC(=O)CSc3ccc(Cl)cc3)sc2c1	0.3	-0.1	-0.3	-0.7	4.2
N/C(=N\OC(=O)c1cccc2ccccc12)c1cccc([N+](=O)[O-])c1	0.7	0.4	0.7	-1.5	-0.9
COC(=O)[C@]12C[C@H](CC(=O)N3CCN(C(=O)C4CC4)CC3)C(=O)N(CCC3=CCCCC3)C1=C[C@H](C1CCCC1)O[C@@H]2C	-0.1	-2.6	.	-1.4	-2.5
Cc1ccc(C(=O)CC(SCC(=O)O)c2ccc([N+](=O)[O-])cc2)cc1 (centres undefined)	0.6	0.7	-1.9	-1.0	0.8
CCCOc1ccc(-c2csc(N)n2)cc1[N+](=O)[O-]	0.4	0.9	1.6	-1.4	5.7
